Records with an inconclusive call do not appear. The source made the active and inactive calls. Unless noted, calls come from the whole dose curve; as a rule, active = well fitted cell-killing curve with a large enough effect; inconclusive = small, poorly fitted or top-dose-only effect; inactive = flat fitted curve, though single readings scatter.
Tests used:
[1] = Cell Viability - LYMP2-025 (AID 976); details: LYMP2-025 lymphoblastoid cell viability; series mostly up to 92.2 µM
How it was run: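 Luminescent ATP readout after 24 hr treatment of a human lymphoblastoid line (LYMP2-025, 2500 cells/well, 37 C). Reagent developed 30 min at room temperature; AC50 fitted with the Hill equation.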

[2] = Cell Viability - LYMP2-002 (AID 977); details: LYMP2-002 lymphoblastoid cell viability, qHTS; series mostly up to 92.2 µM;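 note: compound exposure lasted 24 h at 37 °C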
How it was run: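 Human lymphoblastoid cells, 2500/well, complete medium; 5 h 37 C settle; compound 24 h 37 C; CellTiter-Glo, 30 min RT; luminescence. Decrease in ATP = cytotoxicity; AC50 via Hill equation.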

[3] = Cell Viability - LYMP2-006 (AID 978); details: LYMP2-006 lymphoblastoid cell viability, qHTS; series mostly up to 92.2 µM; note: nearly all actives have a fitted effect of over 60% in size
How it was run: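 Cells are seeded at 2500 per well and rested 5 hr at 37 C. Compounds are added across a concentration series for 24 hr at 37 C, after which ATP is quantified by luciferase luminescence.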

[4] = Cell Viability - LYMP2-007 (AID 979); details: LYMP2-007 lymphoblastoid cell viability; series mostly up to 92.2 µM;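 note: cells exposed to compound for 24 h before reading; nearly all actives have a fitted effect of over 60% in size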
How it was run: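 Measured via luciferase-based ATP quantitation: lymphoblastoid cells, 24 hr compound exposure at 37 C, AC50 from Hill fits.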

[5] = Cell Viability - LYMP2-008 (AID 980); details: LYMP2-008 lymphoblastoid cell viability, qHTS; series mostly up to 92.2 µM; note: nearly all actives have a fitted effect of over 60% in size
How it was run: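 Measured: ATP-dependent luminescence, proportional to viable cell number, in human lymphoblastoid cells treated 24 hr with compound in complete culture medium. Values are AC50s from Hill-equation modelling of qHTS titrations.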

[6] = Cell Viability - LYMP2-010 (AID 981); details: LYMP2-010 lymphoblastoid cell viability, qHTS; series mostly up to 92.2 µM; note: nearly all actives have a fitted effect of over 55% in size
How it was run: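 This 24 hr viability screen uses LYMP2-010 lymphoblastoid cells, quantifies ATP via luciferase luminescence, and derives AC50 from Hill fits of qHTS concentration-response data.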

[7] = Cell Viability - LYMP2-012 (AID 982); details: LYMP2-012 lymphoblastoid cell viability qHTS; series mostly up to 92.2 µM;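 note: cellular ATP by luciferase luminescence where a drop means cytotoxicity; cells exposed to compound for one day before reading; nearly all actives have a fitted effect of over 55% in size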
[8] = Cell Viability - LYMP2-014 (AID 983); details: LYMP2-014 lymphoblastoid cells, viability qHTS; series mostly up to 92.2 µM; note: nearly all actives have a fitted effect of over 50% in size
How it was run: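 Quantitative HTS in lymphoblastoid cells: 24 hr compound exposure, then CellTiter-Glo ATP luminescence. Positive control was tetraoctylammonium bromide, 6.4pM to 92 uM.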

[9] = Cell Viability - LYMP2-016 (AID 984); details: LYMP2-016 lymphoblastoid cell viability, qHTS; series mostly up to 92.2 µM; note: nearly all actives have a fitted effect of over 55% in size
How it was run: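 Cells were seeded at 2500 per well and rested 5 hr before a 24 hr compound exposure at 37 C. Viability was then gauged as cellular ATP by luciferase luminescence, with AC50 values fitted to the Hill equation.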

[10] = Cell Viability - LYMP2-018 (AID 985); details: LYMP2-018 lymphoblastoid cells, viability (qHTS); series mostly up to 92.2 µM; note: nearly all actives have a fitted effect of over 50% in size
How it was run: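 In this qHTS viability assay, cells are treated for 24 hr and cellular ATP is quantified by luciferase-based luminescence, with tetraoctylammonium bromide as positive control.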

[11] = Cell Viability - LYMP2-020 (AID 986); details: series mostly up to 92.2 µM; note: nearly all actives have a fitted effect of over 55% in size
How it was run: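 Cells at 2500 per well receive a 24 hr compound exposure at 37 C. Viability is measured as ATP-dependent luciferase luminescence, with AC50 modeled from qHTS concentration-response curves.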

[12] = Cell Viability - LYMP2-022 (AID 987); details: LYMP2-022 lymphoblastoid cell viability; series mostly up to 92.2 µM; note: nearly all actives have a fitted effect of over 55% in size
How it was run: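 In this qHTS cytotoxicity screen, compound titrations were incubated 24 hr at 37 C with human lymphoblastoid cells in complete medium. Luciferase-based ATP luminescence provided the viability signal.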

[13] = Cell Viability - LYMP2-024 (AID 988); details: LYMP2-024 lymphoblastoid cell viability; series mostly up to 92.2 µM; note: nearly all actives have a fitted effect of over 60% in size
How it was run: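 Cells at 2500 per well received compound for 24 hr after a 5 hr settling period. Viability was scored by CellTiter-Glo luminescence, with AC50 from Hill fits.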

[14] = Cell Viability - LYMP2-026 (AID 989); details: LYMP2-026 lymphoblastoid cell viability, qHTS; series mostly up to 92.2 µM; note: nearly all actives have a fitted effect of over 50% in size
How it was run: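 Acute toxicity screen in complete culture medium, with 24 hr compound exposure at 37 C. Viability read as cellular ATP via luciferase reaction, with tetraoctylammonium bromide (6.4pM to 92 uM) as positive control.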

[15] = Cell Viability - LYMP1-002 - Assay at 24 hr (AID 993); details: LYMP1-002 lymphoblastoid cells viability; series mostly up to 92.2 µM
How it was run: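 Viability was judged from intracellular ATP using a luciferase read-out, following a 24-hour compound incubation at 37 C of lymphoblastoid cells seeded at 2500 per well. Concentration-response data were fitted to the Hill equation for AC50.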

[16] = Cell Viability - LYMP1-002 - Assay at 40 hr (AID 994); details: LYMP1-002 lymphoblastoid cell viability; series mostly up to 92.2 µM; note: nearly all actives have a fitted effect of over 60% in size
How it was run: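 Concentration-dependent ATP loss after 40 hr treatment at 37 C defined toxicity; AC50 values were obtained by fitting the standard Hill equation.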

[17] = qHTS Assay for Identification of Small Molecule Inducers of Hypoxia Response (AID 2120; active = well fitted curve in the direction sought with a large enough effect in the signal ratio, with a control signal flat, not every such curve was filed as active; the % refers to the signal ratio); details: hypoxia response reporter cells, beta-lactamase ratio readout; series mostly up to 104 µM
How it was run: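 HRE-bla ME-180, 2500 cells/well, 0.5% dialyzed FBS medium; cpd titration, 17 h 37 degrees C; CCF4 2.5 h RT; Ex 405, Em 460/530 ratio -> %Activity, AC50.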

[18] = molecular target: Estrogen receptor (Homo sapiens) (UniProt P03372); assay: qHTS assay for small molecule antagonists of estrogen receptor alpha signaling (AID 588513; active = well fitted curve in the direction sought with a large enough effect in the signal ratio, with a control signal flat, not every such curve was filed as active; the % refers to the signal ratio); details: ER-alpha-UAS-bla HEK293, beta-lactamase ratio, antagonist mode; series mostly up to 76.9 µM
How it was run: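 Fluorescence from CCF4 substrate after 2 h at room temperature gave reporter activity; cells had been exposed to compound and 0.5nM 17-beta-estradiol for 18 h at 37 C. Hill-equation fitting yielded IC50 and maximal response.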

[19] = molecular target: Estrogen receptor (Homo sapiens) (UniProt P03372); assay: qHTS assay for small molecule agonists of estrogen receptor alpha signaling (AID 588514; calls by dose curve; note: nearly all actives have a fitted effect of over 70% in size); details: ER-alpha-UAS-bla HEK293, beta-lactamase ratio, 18 h; series mostly up to 76.8 µM
How it was run: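 Fluorescence from CCF4 cleavage reports ER-alpha-driven beta-lactamase expression in HEK 293 cells treated 18 hrs at 37 C. Data normalized to 17-beta-estradiol (20 nM) and DMSO, fitted to Hill equation.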

Measured: Potency

Sequence of Estrogen receptor (Homo sapiens) (P03372 whole entry, looked up): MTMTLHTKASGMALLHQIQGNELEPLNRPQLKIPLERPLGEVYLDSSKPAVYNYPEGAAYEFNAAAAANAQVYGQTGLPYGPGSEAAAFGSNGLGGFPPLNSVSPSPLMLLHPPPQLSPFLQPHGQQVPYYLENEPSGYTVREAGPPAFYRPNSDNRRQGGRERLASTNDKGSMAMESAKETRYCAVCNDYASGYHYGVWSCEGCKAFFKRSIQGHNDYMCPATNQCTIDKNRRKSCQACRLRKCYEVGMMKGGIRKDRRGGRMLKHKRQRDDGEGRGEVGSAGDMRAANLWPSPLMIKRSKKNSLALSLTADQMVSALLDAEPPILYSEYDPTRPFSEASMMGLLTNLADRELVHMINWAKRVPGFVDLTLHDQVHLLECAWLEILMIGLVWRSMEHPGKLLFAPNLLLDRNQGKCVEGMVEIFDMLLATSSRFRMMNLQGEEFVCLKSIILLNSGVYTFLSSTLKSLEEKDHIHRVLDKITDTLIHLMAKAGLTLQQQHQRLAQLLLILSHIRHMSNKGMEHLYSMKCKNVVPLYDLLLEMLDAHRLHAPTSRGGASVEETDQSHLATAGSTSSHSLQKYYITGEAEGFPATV

Cc1ccc2ccccc2c1[N+](=O)[O-]
inactive: all assays above

CCCCCO
not listed: [15]
inactive: all other assays above

Cc1cccc2ccccc12
inactive: all assays above

Cc1ccccc1C#N
inactive: all assays above

Cc1cc(C)cc(O)c1
inactive: all assays above

CCCCCCC(=O)O
inactive: all assays above

COc1ccc(N)c(C)c1
inactive: all assays above

O=C(O)c1ccc(Cl)cc1Cl
not listed: [15]
inactive: all other assays above

CCC=O
not listed: [14]
inactive: all other assays above

Cc1cccc(C(=O)O)c1[N+](=O)[O-]
not listed: [14]
inactive: all other assays above

CC#N
inactive: all assays above

Cc1c(N)cccc1[N+](=O)[O-]
not listed: [15]
inactive: all other assays above

CCOCCOCC
inactive: all assays above

CCCCC(CC)COCC1CO1 (stereo unspecified)
inactive: all assays above

C/C=C(/C)C#N
not listed: [9]
inactive: all other assays above

Cc1ccc(Cl)cc1
not listed: [13]
inactive: all other assays above

NC(=O)CCCCC(N)=O
not listed: [9]
inactive: all other assays above

CN(C)CCCNCCCN
not listed: [6] | [7]
inactive: all other assays above

CCCCN(CCO)CCCC
not listed: [14]
inactive: all other assays above

Cc1ccc2ncccc2c1
not listed: [11]
inactive: all other assays above

ICCc1ccccc1
not listed: [6] | [13] | [14] | [16]
inactive: all other assays above

ClC/C=C/CCl
not listed: [7] | [9] | [11] | [13]
inactive: all other assays above

CCOCC(=O)O
not listed: [9]
inactive: all other assays above

Nc1cccc2c(=O)[nH][nH]c(=O)c12
not listed: [13]
inactive: all other assays above

CCCCCCCN
not listed: [13]
inactive: all other assays above

NC(=O)NC(N)=O
not listed: [13] | [14]
inactive: all other assays above

Cc1ccc(C(C)(C)C)cc1
not listed: [13]
inactive: all other assays above

CC(N)CN (stereo unspecified)
not listed: [13]
inactive: all other assays above

CC(=O)c1ccccc1[N+](=O)[O-]
not listed: [14]
inactive: all other assays above

CC(C)(C)c1ccc(OCC2CO2)cc1 (stereo unspecified)
not listed: [9] | [13]
inactive: all other assays above

CC(=O)c1cccc([N+](=O)[O-])c1
not listed: [11]
inactive: all other assays above

C=C(C)C(=O)OCCCCCC
not listed: [11]
inactive: all other assays above
